The list is not random: actives were taken first. Their share in the collection is about 2%.
TCR CD3 inh: inhibitors of human TCR-CD3 interaction, primary screen, biochemical, fluorescence, TAMRA-labeled TCR probe; T-cell receptor (TCR); inhibition, % at 9.4 µM; actives 0.37% (n = 360,000); AID 651800, 2012; in the data active means inhibition above about 19%;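 further: recombinant mutant TCR 2C K166C tagged with TAMRA read by polarization; 0% = receptor in buffer alone and 100% = receptor with positive control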
LEDGF integ inh: blockers of LEDGF/p75-dependent integrase strand transfer – biochemical, TR-FRET, high throughput, primary screen; AID 743269, 2014; TR-FRET IN-LEDGF/p75 DNA integration, Eu/Cy5; HIV-1 integrase (with human LEDGF/p75); inhibition, % at 3.7 µM; actives 0.64% (n = 370,000);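 active means inhibition above the screen-wide mean plus 3 SD, cut at about 13% in these data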;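 further: signal is the Cy5 over europium emission ratio at 671 and 618 nm; 0% = plate median of compound wells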
MBD2 inh: inhibitors of MBD2 binding to methylated DNA, primary screen, biochemical, TR-FRET, DNA-binding domain, human. MBD2 binding to methylated oligonucleotide. inhibition, % at 4.4 µM. Methyl-CpG-binding domain protein 2 (Homo sapiens), Q9UBB5. actives 0.31% (n = 370,000); in the data active means inhibition above about 13%
UHRF1 binding: UHRF1 methylated DNA binding inhibitors, primary screen, counter-screen for MBD2 inhibitor project, biochemical, TR-FRET, human UHRF1, single concentration. UHRF1 binding to methylated oligo. AID 687016, 2013. E3 ubiquitin-protein ligase UHRF1 (Homo sapiens), Q96T88. inhibition, % at 4.4 µM. actives 0.75% (n = 370,000); in the data active means inhibition above about 21%;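 further: UHRF1 SRA domain binding a hemimethylated CpG hairpin DNA probe; 0% = median of test compound wells and 100% = reference inhibitor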
Rin1 Abl inh: inhibitors of Rin1-Abl protein binding, primary screen, biochemical, TR-FRET. AID 588664, 2011. Tyrosine-protein kinase ABL1 (Homo sapiens) + Ras and Rab interactor 1 (Homo sapiens), …. actives 0.4% (n = 360,000). inhibition, % at 7.35 µM; in the data active means inhibition above about 5%, passing the limit was not always enough
* hit, by the source's call; x = no result shown.

SMILES	TCR CD3 inh	LEDGF integ inh	MBD2 inh	UHRF1 binding	Rin1 Abl inh
CCc1ccc(N2CC(C(=O)OCc3csc(CC(=O)Nc4ccccc4C)n3)CC2=O)cc1 (stereo not drawn)	-2	-7	0	1	0
COc1ccc(N2CCN(C(=O)c3oc4ccccc4c3NC(=O)Cc3cccc(OC)c3)CC2)cc1	1	4	4	24*	0
COC(=O)c1ccccc1NC(=O)CN1C(=O)CSC1=O	6	0	3	0	0
Cc1cccc(C)c1NC(=O)C1c2ccccc2OCC(=O)N1CC(F)(F)F (stereo not drawn)	-4	2	3	2	x
Cc1cc(C)nc(Nc2nc3ccccc3s2)n1	2	-1	-1	-2	-5
CCC(C)NC(=O)CCNS(=O)(=O)c1ccc(Br)cc1 (stereo not drawn)	1	0	1	32*	0
CN(CCOc1ccccc1)CC(=O)Nc1ccc(S(=O)(=O)N2CCCC2)cc1	0	0	11	25*	0
CCCc1nc2ccc(C)cn2c1Cc1ccccc1	0	0	11	21	6
CC(OC(=O)c1ccc(F)c(S(=O)(=O)N2CCOCC2)c1)C(=O)NC1CCCC1 (stereo not drawn)	7	5	1	0	1
CCN(CC)C(=O)Oc1ccc2oc(=O)cc(-c3cc4cccc(OC)c4o3)c2c1	2	-1	4	21*	6
Cc1cc(C(=O)O)ccc1-c1ccc(/C=C2\SC(=O)N(CC(=O)Nc3ccc4c(c3)OCO4)C2=O)o1	2	-2	6	24*	-1
COc1ccccc1OCC(=O)NCCSCc1ccccc1Cl	5	2	5	25*	2
c1ccc(CN2CCN(c3nc(-c4ccccn4)nc4ccccc34)CC2)cc1	4	2	-5	-4	3
COc1cc(C(=O)Oc2c(OC)cc(C(=S)N3CCOCC3)cc2OC)cc(OC)c1OC	-9	-3	2	24*	-4
Cc1cc(-c2csc(NC(=O)c3cc4ccccc4o3)n2)c(C)n1C	-1	14*	0	4	-2
CC(C)Cc1cc(C(=O)Nc2ccc(F)cc2F)no1	-3	3	0	24*	0
COc1ccc(CN=CC2=C(O)CC(C)(C)CC2=O)cc1	-5	2	5	2	1
Cc1nn(-c2ccccc2)c2nc(-c3ccco3)cc(C(=O)O)c12	7	16*	5	14	-3
O=[N+]([O-])c1ccc(O)c(C=NNc2ccc(S(=O)(=O)O)cc2)c1	-3	-1	1	24*	4
CCN(Cc1nc(-c2ccc(OC)c(OC)c2)no1)C(=O)c1ccc2c(c1)OCO2	5	-1	5	-2	-3
Cc1cccc(NC(=S)N(CCCN2CCOCC2)Cc2cn(C)c3ccccc23)c1	-4	0	1	42*	0
C/C(=N\NC(=O)C1CC1)c1ccccc1Br	-5	-2	3	0	-4
FC(F)(F)c1ccccc1Cc1c(C2CCCCC2)nc2c3ccccc3ccn12	-4	3	3	22*	5
CC1(C)OC2CC3C4CC=C5CC(O)CCC5(C)C4CCC3(C)C2(C(=O)CO)O1 (stereo not drawn)	4	3	-7	4	2
COc1cc(CO)ccc1OCc1ccc(Cl)nc1	4	-4	-5	-1	-1
COc1ccc(Nc2cccc3ccccc23)cc1	5	3	3	21*	1
COC(=O)c1ccc(NC(=O)C2CCCN2C(=O)OCc2ccccc2)cc1 (stereo not drawn)	-7	4	5	24*	0
O=C(CSc1n[nH]c(-c2ccccc2)n1)Nc1ccccc1O	-5	2	-5	2	0
O=C(CSc1nc2ncccc2[nH]1)NCc1ccco1	3	10	2	18	4

Screens from PubChem BioAssay.
